Inconclusive results are not listed. Activity calls are given as the source filed them. Unless noted, calls come from the whole dose curve; as a rule, active = well fitted curve in the direction sought with a large enough effect; inconclusive = small, poorly fitted or top-dose-only effect, or another doubt; inactive = no such curve, though single readings can be large; an effect the other way counts as inactive or inconclusive.

A short description of assay [1]: qHTS for differential inhibitors of proliferation of Plasmodium falciparum line Dd2 (AID 1882). Note: nearly all actives have a fitted effect of over 65% in size. Note: potency is the fitted concentration of half-maximal effect. The note with it: Potency: Plasmodium falciparum Dd2 proliferation inhibition. In short, it runs like this: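 RBC culture, 0.3% parasitemia / 2.5% Hct final; cpd added by pin tool in DMSO; 72 h, 37 C, 5% CO2; lysis buffer + SYBR Green I, o/n RT dark; FI 485/535; norm. to artemisinin 0.29 uM and DMSO.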
(In general: qHTS replaces the single test concentration by a dilution series.)

The nature of assay [2]: qHTS for differential inhibitors of proliferation of Plasmodium falciparum line W2 (AID 1883).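 Note: potency is the fitted concentration of half-maximal effect; parasites grown with compound for 72 h before lysis and staining.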 As to conditions: Potency: Plasmodium falciparum W2 proliferation inhibition.
Assay [3] is described as follows: qHTS for differential inhibitors of proliferation of Plasmodium falciparum line HB3 (AID 1886).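 Note: parasites grown with compound for 72 h before SYBR Green readout.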 Note: potency is the fitted concentration of half-maximal effect. The note with it: Potency: Plasmodium falciparum HB3 proliferation inhibition.
In assay [4] the target is ATP-dependent DNA helicase Q1 (Homo sapiens) (UniProt P46063). The experiment in a line: qHTS Validation Assay for Inhibitors of RecQ-Like Dna Helicase 1 (RECQ1) (AID 2353). The method in brief: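 RECQ1T1 50 nM; forked duplex (20 bp + 30-nt ss tails) 200 nM, ATP 2 mM final; pH 8.0, 2 mM MgCl2, 2.5 ug/ml poly(dI-dC); 15 min compound preincubation; discontinuous kinetic read over 2 h at RT.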

Assay [5] is described as follows: Cytometric Cell-Based qHTS for Inhibitors of the mTORC1 Signaling Pathway in MEF (Tsc2-/-, p53-/-) Cells (AID 2660).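 Note: Tsc2 and p53 null MEFs carrying empty vector with compound for 24 h; percent of cells above a phospho-rpS6 to PI ratio cutoff in each well; series mostly up to about 38 µM.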 The method in brief:
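Immunofluorescence qHTS of rpS6 Ser235/236 phosphorylation: MEFs (Tsc2-/-, p53-/-) treated 24 h, 37 C, in DMEM + 10% FBS. Alexa-488 signal normalized to PI count, referenced to rapamycin (7.5 nM) and DMSO; PI cell number recorded for viability.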

The nature of assay [6]: High Content Imaging Cell-Based qHTS for Inhibitors of the mTORC1 Signaling Pathway in MEF (Tsc2-/-, p53-/-) Cells (AID 2666).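 Note: percent of cells scored positive for phospho-rpS6 Ser235/236 immunostaining by imaging.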 The method in brief:
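Tsc2-/-, p53-/- MEFs (empty-vector stable) grown in DMEM + 10% FBS were exposed to compounds for 24 hrs at 37 degree Celsius, fixed, and stained with Alexa-488 anti-phospho-rpS6 Ser235/236 plus Hoechst. Imaging gave the percentage of positive cells per well.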

Assay [7] in a line: Cytometry Cell-Based qHTS for Inhibitors of the mTORC1 Signaling Pathway in MEF cells (AID 2668). Note: potency is the fitted concentration of half-maximal effect. The method in brief:
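MEFs (Tsc2-/-, p53-/- stably expressing WT Tsc2) treated 24 h at 37 degree Celsius, fixed, stained with Alexa-488 anti-phospho-rpS6 Ser235/236 and propidium iodide; Acumen laser scanning. Reported as % positive cells, phospho-S6 normalized to PI.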

In assay [8] the target is Ubiquitin carboxyl-terminal hydrolase 2 (Homo sapiens) (UniProt O75604). Description: qHTS Validation Assay for Inhibitors of Ubiquitin-specific Protease USP2a Using CHOP2 as the Reporter (AID 463106). The method in brief:
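Readout was coupled fluorescence (Ex 485/Em 531 nm), read 60 min after adding 25 nM final Ub-CHOP2 and 25 nM reporter substrate. Beforehand, 10 nM final USP2 core had 30 min at RT with compound in pH 8.0 buffer. Curves were fitted after normalization to NEM and flagged for artifacts using time-zero reads.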

Assay [9] concerns the target DNA polymerase III PolC-type (Bacillus subtilis (strain 168)) (UniProt P13267). The experiment in a line: qHTS Validation Assay for the Inhibitors of DNA Replication in Gram-Positive Bacteria (AID 485295).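 Note: PicoGreen fluorescence of double-stranded DNA made on primed circular M13 template; series mostly up to about 57 µM.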 In short, it runs like this:
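Reconstituted B. subtilis Pol III holoenzyme (PolC, beta clamp, SSB, primase) preincubated with compound, then M13Gori single-stranded circular template with dNTPs/NTPs added; room temperature reaction. Stopped with EDTA/PicoGreen; dsDNA fluorescence read, EDTA as full-inhibition control.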

Assay [10] deals with Beta-2 adrenergic receptor (Homo sapiens) (UniProt P07550). The experiment in a line: qHTS validation assay of beta-arrestin-biased ligands of beta2-adrenergic receptor (AID 485366). The method in brief:
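Agonism was measured as beta-arrestin recruitment to recombinant beta2-AR, releasing tTA to drive luciferase. Cells were exposed for 18 hr at 37 degrees C to a series up to 46 microM. %Activity from corrected luminescence gave concentration-response curves.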

Assay [11] concerns the target Ferritin light chain (Equus caballus) (UniProt P02791). Description: qHTS Validation Assay for Identification of Novel General Anesthetics (AID 2323). Note: series mostly up to about 77 µM. The method in brief:
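Horse-spleen apoferritin (10 uM) in PBS with 50% saturated 1-aminoanthracene; compounds pin-transferred, 10 min at room temperature. Fluorescence read at 380/535 nm, normalized to free 1-AMA and 1-AMA/apoferritin values; four-parameter Hill fit.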

A short description of assay [12]: High Content Imaging Cell-Based qHTS for Inhibitors of the mTORC1 Signaling Pathway in MEF Cells (AID 2667).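 Note: Tsc2-/- p53-/- MEFs stably re-expressing wild-type Tsc2 exposed 24 h; series mostly up to about 38 µM.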 In short, it runs like this: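 Tsc2-/-, p53-/- MEFs stably re-expressing WT Tsc2, grown in DMEM + 10% FBS, were treated with compounds for 24 hrs at 37 degree Celsius, fixed, and stained with Alexa-488 phospho-rpS6 Ser235/236 antibody plus Hoechst; results given as % positive cells.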

Assay [13] is described as follows: Validation screen for small molecules that induce DNA re-replication in MCF 10A normal breast cells (AID 463097). Note: nearly all actives have a fitted effect of over 60% in size. Note: potency is the fitted concentration of half-maximal effect. The method in brief:
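MCF 10A cells exposed to compound 48 hr at 37 C, 5% CO2, then Hoechst-stained 40 min. Laser-scanning imaging of nuclear DNA content (405 nm ex, 500-530 nm em); re-replication scored as rise in nuclei with elevated fluorescence intensity.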

In assay [14] the target is Tumor susceptibility gene 101 protein (Homo sapiens) (UniProt Q99816). The experiment in a line: qHTS Validation Assay for Iinhibitors of HIV-1 Budding by Blocking the Interaction of PTAP/TSG101 (AID 485342; calls by dose curve). The method in brief:
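Tsg101 binding domain (10 uM) with FITC-labeled PTAP peptide (50 nM) in HEPES pH 7.5 buffer, 20 min at r.t. with compounds. Binding measured by fluorescence polarization.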

Assay [15] is described as follows: qHTS Validation Assay to Find Inhibitors of Chronic Active B-Cell Receptor Signaling (AID 485345; active = well fitted curve in the direction sought with a large enough effect in the main read-out, with a control signal flat, not every such curve was filed as active). In short, it runs like this: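 Read-out: ratio of filter-corrected green (IkappaBalpha fusion) to red (native) luciferase signal in doxycycline-induced TMD8 cells after 4 h at 37C. Titration spanned 46 uM–3 nM; Data were normalised to basal cells and 10 uM MG-132 wells.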

The target of assay [16] is RecQ-like DNA helicase BLM (Homo sapiens) (UniProt P54132). The experiment in a line: qHTS Validation Assay for Inhibitors of Bloom's syndrome helicase (BLM) (AID 2364). In short, it runs like this:
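Forked 20-bp duplex substrate (200 nM, TAMRA/BHQ-2) plus 2 mM ATP added after 15 min compound preincubation with 50 nM enzyme, pH 8.0, poly(dI-dC) 2.5 ug/ml. Strand separation followed by fluorescence (525/598 nm) over 2 h, normalized to enzyme-free and DMSO controls.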

Sequence of RecQ-like DNA helicase BLM (Homo sapiens) (P54132 whole entry, looked up): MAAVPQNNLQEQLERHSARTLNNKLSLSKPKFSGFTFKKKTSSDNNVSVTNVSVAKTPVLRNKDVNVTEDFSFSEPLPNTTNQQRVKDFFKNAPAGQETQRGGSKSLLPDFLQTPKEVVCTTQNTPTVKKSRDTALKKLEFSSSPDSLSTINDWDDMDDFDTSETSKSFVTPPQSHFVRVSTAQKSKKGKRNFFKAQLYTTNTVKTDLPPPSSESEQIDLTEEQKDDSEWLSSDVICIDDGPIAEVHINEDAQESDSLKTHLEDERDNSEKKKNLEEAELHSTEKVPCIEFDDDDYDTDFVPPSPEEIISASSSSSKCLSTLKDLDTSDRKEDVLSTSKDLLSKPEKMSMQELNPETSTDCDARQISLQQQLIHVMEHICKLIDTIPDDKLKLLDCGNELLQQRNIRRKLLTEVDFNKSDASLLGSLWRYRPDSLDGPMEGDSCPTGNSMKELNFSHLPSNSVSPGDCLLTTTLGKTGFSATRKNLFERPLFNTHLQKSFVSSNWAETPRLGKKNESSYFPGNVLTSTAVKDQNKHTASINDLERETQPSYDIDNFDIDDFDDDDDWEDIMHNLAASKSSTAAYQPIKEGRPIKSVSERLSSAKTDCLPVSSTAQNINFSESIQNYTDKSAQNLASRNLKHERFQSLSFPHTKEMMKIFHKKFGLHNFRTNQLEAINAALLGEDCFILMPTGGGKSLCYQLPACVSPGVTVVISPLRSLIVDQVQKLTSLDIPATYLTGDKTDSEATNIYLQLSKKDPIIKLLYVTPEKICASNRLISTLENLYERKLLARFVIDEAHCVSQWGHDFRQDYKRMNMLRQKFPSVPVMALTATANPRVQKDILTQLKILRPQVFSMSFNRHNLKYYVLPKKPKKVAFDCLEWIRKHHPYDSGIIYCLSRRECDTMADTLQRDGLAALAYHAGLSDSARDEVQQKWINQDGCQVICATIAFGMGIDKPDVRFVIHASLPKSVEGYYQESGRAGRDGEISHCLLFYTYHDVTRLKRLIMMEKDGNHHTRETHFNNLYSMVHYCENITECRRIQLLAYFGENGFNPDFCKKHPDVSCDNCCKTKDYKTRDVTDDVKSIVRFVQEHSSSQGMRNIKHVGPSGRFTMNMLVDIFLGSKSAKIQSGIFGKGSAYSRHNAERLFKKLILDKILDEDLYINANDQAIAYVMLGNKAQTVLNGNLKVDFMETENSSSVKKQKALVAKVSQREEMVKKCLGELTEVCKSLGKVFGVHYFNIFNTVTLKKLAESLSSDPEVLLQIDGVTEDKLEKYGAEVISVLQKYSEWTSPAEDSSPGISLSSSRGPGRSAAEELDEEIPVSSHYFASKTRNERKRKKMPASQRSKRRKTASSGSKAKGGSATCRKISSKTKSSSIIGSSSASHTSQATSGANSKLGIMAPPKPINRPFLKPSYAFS
Sequence of Ferritin light chain (Equus caballus) (P02791 2-175 limits assumed): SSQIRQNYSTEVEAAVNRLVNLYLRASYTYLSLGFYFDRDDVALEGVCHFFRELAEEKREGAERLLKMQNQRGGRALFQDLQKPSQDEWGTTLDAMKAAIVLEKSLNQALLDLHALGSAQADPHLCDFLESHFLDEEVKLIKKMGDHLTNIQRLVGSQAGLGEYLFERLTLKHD
Sequence of ATP-dependent DNA helicase Q1 (Homo sapiens) (P46063 whole entry, looked up): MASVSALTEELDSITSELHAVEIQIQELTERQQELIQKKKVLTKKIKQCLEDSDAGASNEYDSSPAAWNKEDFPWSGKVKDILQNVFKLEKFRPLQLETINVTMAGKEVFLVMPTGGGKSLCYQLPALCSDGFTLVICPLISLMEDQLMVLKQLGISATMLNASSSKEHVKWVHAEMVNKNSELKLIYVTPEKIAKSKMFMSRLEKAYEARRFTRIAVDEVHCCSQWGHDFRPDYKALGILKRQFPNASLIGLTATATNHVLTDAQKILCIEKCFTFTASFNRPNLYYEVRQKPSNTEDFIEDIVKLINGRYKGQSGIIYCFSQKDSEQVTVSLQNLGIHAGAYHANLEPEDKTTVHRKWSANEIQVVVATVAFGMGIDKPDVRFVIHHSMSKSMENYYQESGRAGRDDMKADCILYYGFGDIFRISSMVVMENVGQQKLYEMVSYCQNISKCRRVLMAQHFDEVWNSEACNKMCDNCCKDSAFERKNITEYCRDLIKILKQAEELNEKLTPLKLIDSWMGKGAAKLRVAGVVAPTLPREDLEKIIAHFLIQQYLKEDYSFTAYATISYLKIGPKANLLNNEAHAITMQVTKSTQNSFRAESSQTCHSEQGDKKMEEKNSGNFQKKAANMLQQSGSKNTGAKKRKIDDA
Sequence of DNA polymerase III PolC-type (Bacillus subtilis (strain 168)) (P13267 whole entry, looked up): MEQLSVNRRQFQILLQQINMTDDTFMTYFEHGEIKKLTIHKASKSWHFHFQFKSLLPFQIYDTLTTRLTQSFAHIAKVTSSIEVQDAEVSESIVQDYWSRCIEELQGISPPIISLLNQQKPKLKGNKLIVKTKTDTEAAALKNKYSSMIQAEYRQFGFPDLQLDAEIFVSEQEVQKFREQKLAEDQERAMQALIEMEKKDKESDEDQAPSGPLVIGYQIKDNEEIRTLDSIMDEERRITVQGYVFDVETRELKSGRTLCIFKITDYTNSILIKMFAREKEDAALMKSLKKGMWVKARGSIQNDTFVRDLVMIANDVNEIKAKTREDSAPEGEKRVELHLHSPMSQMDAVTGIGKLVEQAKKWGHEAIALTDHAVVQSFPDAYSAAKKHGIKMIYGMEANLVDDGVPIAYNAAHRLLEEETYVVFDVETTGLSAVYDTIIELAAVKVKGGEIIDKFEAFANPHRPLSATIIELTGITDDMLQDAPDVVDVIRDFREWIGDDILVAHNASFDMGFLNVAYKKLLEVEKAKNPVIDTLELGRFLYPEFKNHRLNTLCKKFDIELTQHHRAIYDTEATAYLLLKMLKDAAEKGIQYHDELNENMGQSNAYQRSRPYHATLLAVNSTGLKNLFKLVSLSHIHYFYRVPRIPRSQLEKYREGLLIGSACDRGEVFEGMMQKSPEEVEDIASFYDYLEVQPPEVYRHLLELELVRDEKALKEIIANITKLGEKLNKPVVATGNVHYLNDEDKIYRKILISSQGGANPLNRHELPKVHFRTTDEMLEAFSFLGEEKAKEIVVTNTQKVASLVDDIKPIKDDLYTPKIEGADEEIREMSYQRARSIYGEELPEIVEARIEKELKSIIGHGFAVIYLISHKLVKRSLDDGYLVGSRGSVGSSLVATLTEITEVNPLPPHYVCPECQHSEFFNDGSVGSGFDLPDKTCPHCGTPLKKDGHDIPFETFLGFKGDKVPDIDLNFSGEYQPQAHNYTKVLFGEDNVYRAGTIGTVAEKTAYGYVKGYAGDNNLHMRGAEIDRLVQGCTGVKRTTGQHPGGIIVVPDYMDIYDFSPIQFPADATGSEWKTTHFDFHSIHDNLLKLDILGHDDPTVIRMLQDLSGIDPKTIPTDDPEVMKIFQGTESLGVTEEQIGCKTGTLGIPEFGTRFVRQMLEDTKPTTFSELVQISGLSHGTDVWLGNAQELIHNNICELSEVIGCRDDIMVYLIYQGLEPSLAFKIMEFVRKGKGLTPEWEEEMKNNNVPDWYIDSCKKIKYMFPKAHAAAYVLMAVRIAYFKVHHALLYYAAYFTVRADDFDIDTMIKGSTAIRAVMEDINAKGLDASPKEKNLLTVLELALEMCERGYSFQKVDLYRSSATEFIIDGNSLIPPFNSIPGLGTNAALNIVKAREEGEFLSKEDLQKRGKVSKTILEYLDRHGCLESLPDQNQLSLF
Sequence of Tumor susceptibility gene 101 protein (Homo sapiens) (Q99816 whole entry, looked up, the tested form may be a part): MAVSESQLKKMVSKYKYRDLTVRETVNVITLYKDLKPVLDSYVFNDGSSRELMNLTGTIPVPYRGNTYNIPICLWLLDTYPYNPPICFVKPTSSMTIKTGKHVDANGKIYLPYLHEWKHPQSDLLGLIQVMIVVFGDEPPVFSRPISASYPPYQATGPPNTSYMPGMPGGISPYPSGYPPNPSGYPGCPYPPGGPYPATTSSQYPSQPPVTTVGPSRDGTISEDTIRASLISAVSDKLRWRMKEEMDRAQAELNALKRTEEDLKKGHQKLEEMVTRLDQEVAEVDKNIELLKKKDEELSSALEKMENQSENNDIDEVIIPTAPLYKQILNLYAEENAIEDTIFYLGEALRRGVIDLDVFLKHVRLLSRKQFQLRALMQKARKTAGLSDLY
Sequence of Beta-2 adrenergic receptor (Homo sapiens) (P07550 whole entry, looked up): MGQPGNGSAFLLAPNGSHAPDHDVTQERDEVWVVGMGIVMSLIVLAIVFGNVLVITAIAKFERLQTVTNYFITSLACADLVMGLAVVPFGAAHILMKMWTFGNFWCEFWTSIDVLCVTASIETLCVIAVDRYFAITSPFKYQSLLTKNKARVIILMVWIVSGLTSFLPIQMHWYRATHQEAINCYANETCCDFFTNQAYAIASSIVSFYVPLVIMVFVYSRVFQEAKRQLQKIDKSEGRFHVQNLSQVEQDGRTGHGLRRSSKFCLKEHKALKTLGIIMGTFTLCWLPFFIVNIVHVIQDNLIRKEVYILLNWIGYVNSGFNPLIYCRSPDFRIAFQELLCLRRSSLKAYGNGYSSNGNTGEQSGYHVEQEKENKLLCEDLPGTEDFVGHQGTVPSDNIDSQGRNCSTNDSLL

`N#C/C(=C\c1ccc(O)c(O)c1)C(=O)NCCc1ccccc1`: the Potency in assay [1] is 11.2 µM (active); in [2] it was 10 µM (active); in assay [3] it was 11.2 µM (active); in [7] it was 10.4 µM (active). Further, the Potency entry in assay [4], in assay [6], in assay [8] and in assay [9] was “inactive” in each case. Further, the molecule was called inactive in assay [5] and in [10].
`NC(=O)CNCCC(c1ccccc1)c1ccccc1`: the results for the Potency in [1] and in assay [2] were 4.47 µM (active) and 2.24 µM (active), respectively. The Potency entry in assay [3], in assay [11], in [4], in assay [12], in assay [7] and in assay [13] was “inactive” throughout. Also, the Potency result in assay [8] and in assay [9] was “inactive” throughout. In addition, the outcome in assay [5], in assay [14], in [15] and in assay [10] was inactive.
For `CN(C)S(=O)(=O)c1ccc2c(c1)/C(=C/c1cc3c([nH]1)CCCC3)C(=O)N2`, the Potency in assay [1] is 7.08 µM (active); in assay [2] it was 3.55 µM (active); in [3] it was 3.98 µM (active). Further, the Potency entry in assay [4], in assay [6], in assay [12], in assay [8] and in [9] was “inactive” throughout. The molecule was classed as inactive in assay [14] and in assay [10].
Consider `COc1ccc2c(c1)c(CC(=O)O)c(C)n2Cc1ccc(Cl)cc1`, for which the Potency entry in [1], in assay [4], in assay [16], in [6], in assay [12] and in assay [7] was “inactive” each time. In addition, the Potency entry in [13], in assay [8] and in assay [9] was “inactive” in each case. For the same molecule, the Potency was 8.91 µM (active) in assay [2] and 14.1 µM (active) in assay [3]. Besides, the outcome in [5], in [14], in assay [15] and in assay [10] was inactive.
Regarding `NC(N)=NC(N)=Nc1cccc(Cl)c1`, the Potency entry in assay [1], in [11], in assay [6], in [7], in assay [13] and in assay [8] was “inactive” each time. Besides, the Potency entry in assay [9] is “inactive”. For the same molecule, the results for the Potency in assay [2] and in [3] were 5.01 µM (active) and 8.91 µM (active), respectively. In addition, the molecule was called inactive in assay [5], in assay [14], in assay [15] and in assay [10].
As for `O=C(O)Cc1ccc(O)c(O)c1`, the Potency entry in assay [1], in assay [3], in [11], in assay [4], in assay [12] and in assay [7] was “inactive” in each case. The Potency result in assay [13], in assay [8] and in assay [9] was “inactive” each time. The molecule was classed as inactive in assay [5], in assay [14], in assay [15] and in assay [10].
For the molecule `O=C(O)C1CCCNC1` (stereo unspecified), the Potency result in assay [1], in assay [3], in [11], in assay [4], in [16] and in [7] was “inactive” in each case. The Potency result in assay [13], in assay [8] and in assay [9] was “inactive” throughout. The outcome in assay [5], in assay [14], in assay [15] and in [10] was inactive.
Regarding `O=c1cc(-c2ccccc2)[nH]c2nc(Cl)ccc12`, the Potency entry in assay [1], in [11], in [4], in [6], in assay [12] and in [8] was “inactive” each time. Moreover, in assay [9], the Potency entry is “inactive”. The Potency was 10 µM (active) in [2] and 6.31 µM (active) in [13]. Besides, the molecule was classed as inactive in assay [5], in assay [15] and in [10].
For `CNCCNS(=O)(=O)c1cccc2cnccc12`, the Potency result in [1], in [3], in assay [11], in assay [4], in [16] and in assay [7] was “inactive” in each case. Further, the Potency result in assay [13], in [8] and in assay [9] was “inactive” throughout. Moreover, the molecule was classed as inactive in assay [5], in assay [14] and in assay [10].
`CCN(CC)CCCCCCCCOC(=O)c1cc(OC)c(OC)c(OC)c1`: the Potency in [1] was 8.91 µM (active); in [2] it was 3.55 µM (active). The Potency result in [11], in assay [4], in assay [16], in assay [12], in assay [13] and in assay [8] was “inactive” each time. The Potency result in assay [9] was “inactive”. Further, the molecule was called inactive in [5], in [14] and in [10].
Consider `COC(=O)C(C)(N)Cc1ccc(O)cc1` (stereo unspecified), for which the Potency entry in [1], in assay [4], in assay [16], in assay [6], in assay [12] and in assay [7] was “inactive” in each case. Besides, the Potency result in assay [13], in assay [8] and in [9] was “inactive” throughout. The Potency in assay [2] was 12.6 µM (active). For the same molecule, the result in assay [15] and in [10] was inactive.

The values above are taken from PubChem BioAssay (NCATS).
